Experiments:
Experiment in all cases: log2 ratio of Biotin-Ahx-Ub-VS probe labelling (fragment/DMSO); higher = less target engagement (more negative = stronger competition), active = hit call of the paper (q ≤ 0.05, log2 ratio ≤ -1)
Details in all cases: compound concentration: 200 uM; treatment time: 3 h
[1] = target: T1, USP19 (UniProt O94966)
T1 sequence (whole entry): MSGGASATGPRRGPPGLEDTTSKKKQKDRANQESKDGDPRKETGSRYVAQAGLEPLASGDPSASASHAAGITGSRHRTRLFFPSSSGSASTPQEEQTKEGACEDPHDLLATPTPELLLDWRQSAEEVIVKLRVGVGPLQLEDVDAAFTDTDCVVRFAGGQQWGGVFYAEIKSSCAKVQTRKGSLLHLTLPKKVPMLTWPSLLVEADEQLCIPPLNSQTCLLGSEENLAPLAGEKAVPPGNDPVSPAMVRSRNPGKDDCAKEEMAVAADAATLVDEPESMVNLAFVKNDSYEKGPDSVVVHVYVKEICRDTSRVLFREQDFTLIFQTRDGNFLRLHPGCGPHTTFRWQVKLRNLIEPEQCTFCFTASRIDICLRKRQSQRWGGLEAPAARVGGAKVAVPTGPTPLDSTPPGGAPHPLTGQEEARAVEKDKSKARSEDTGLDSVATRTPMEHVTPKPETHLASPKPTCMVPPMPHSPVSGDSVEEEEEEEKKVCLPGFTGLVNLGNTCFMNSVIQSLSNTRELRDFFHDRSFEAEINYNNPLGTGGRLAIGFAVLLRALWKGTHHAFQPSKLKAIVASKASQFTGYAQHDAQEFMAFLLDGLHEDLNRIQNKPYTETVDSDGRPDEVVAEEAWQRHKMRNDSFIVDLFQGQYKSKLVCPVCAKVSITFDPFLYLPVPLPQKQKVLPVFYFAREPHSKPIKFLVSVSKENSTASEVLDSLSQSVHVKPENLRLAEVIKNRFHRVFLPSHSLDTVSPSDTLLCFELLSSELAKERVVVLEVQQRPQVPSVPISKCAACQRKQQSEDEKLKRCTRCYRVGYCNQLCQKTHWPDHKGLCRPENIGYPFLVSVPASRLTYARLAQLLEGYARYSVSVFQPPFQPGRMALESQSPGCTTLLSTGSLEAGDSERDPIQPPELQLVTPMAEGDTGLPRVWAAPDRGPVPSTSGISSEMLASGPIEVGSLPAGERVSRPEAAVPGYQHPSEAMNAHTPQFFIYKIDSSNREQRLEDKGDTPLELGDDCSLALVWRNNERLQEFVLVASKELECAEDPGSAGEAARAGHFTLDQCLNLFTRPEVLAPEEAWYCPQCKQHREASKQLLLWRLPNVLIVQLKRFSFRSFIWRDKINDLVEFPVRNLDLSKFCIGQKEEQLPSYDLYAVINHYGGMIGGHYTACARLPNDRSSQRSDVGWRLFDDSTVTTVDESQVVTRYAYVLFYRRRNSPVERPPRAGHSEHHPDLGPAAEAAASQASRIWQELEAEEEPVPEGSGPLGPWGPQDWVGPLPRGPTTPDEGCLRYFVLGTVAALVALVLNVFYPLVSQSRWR
How it was run: (§1)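 Labelled DUBs from HEK293T lysate were NeutrAvidin-enriched, digested with LysC and trypsin, and run by diaPASEF LC-MS/MS. Before that, each 495 µg sample in Tris/CHAPS/IGEPAL buffer with protease inhibitors was treated in triplicate with fragment at 200 µM or vehicle for 3 h, then with Biotin-Ahx-Ub-VS at 0.5 µM final for 1 h. Values are average log2 ratios of fragment over vehicle by unpaired t-test, based on global-median-normalised Spectronaut label-free quantities from proteins with ≥2 unique peptides.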

[2] = target: T2, USP22 (UniProt Q9UPT9)
T2 sequence (whole entry): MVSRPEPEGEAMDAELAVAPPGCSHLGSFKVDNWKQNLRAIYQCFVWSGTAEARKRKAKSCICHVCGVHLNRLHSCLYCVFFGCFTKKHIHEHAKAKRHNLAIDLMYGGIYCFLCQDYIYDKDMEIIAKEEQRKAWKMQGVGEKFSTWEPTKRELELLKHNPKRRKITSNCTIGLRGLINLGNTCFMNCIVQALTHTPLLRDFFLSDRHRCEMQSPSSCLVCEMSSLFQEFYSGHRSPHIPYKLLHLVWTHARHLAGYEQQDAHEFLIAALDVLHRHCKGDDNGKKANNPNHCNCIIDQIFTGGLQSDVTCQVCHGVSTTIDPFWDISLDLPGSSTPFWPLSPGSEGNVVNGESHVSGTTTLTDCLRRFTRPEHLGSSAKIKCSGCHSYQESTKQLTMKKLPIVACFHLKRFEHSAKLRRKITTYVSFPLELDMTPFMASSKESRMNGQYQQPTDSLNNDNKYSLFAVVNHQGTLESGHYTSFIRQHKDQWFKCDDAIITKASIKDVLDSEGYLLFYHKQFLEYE
How it was run: as §1

[3] = target: USP24 (UniProt Q9UPU5)
Sequence of USP24 (Q9UPU5 whole entry): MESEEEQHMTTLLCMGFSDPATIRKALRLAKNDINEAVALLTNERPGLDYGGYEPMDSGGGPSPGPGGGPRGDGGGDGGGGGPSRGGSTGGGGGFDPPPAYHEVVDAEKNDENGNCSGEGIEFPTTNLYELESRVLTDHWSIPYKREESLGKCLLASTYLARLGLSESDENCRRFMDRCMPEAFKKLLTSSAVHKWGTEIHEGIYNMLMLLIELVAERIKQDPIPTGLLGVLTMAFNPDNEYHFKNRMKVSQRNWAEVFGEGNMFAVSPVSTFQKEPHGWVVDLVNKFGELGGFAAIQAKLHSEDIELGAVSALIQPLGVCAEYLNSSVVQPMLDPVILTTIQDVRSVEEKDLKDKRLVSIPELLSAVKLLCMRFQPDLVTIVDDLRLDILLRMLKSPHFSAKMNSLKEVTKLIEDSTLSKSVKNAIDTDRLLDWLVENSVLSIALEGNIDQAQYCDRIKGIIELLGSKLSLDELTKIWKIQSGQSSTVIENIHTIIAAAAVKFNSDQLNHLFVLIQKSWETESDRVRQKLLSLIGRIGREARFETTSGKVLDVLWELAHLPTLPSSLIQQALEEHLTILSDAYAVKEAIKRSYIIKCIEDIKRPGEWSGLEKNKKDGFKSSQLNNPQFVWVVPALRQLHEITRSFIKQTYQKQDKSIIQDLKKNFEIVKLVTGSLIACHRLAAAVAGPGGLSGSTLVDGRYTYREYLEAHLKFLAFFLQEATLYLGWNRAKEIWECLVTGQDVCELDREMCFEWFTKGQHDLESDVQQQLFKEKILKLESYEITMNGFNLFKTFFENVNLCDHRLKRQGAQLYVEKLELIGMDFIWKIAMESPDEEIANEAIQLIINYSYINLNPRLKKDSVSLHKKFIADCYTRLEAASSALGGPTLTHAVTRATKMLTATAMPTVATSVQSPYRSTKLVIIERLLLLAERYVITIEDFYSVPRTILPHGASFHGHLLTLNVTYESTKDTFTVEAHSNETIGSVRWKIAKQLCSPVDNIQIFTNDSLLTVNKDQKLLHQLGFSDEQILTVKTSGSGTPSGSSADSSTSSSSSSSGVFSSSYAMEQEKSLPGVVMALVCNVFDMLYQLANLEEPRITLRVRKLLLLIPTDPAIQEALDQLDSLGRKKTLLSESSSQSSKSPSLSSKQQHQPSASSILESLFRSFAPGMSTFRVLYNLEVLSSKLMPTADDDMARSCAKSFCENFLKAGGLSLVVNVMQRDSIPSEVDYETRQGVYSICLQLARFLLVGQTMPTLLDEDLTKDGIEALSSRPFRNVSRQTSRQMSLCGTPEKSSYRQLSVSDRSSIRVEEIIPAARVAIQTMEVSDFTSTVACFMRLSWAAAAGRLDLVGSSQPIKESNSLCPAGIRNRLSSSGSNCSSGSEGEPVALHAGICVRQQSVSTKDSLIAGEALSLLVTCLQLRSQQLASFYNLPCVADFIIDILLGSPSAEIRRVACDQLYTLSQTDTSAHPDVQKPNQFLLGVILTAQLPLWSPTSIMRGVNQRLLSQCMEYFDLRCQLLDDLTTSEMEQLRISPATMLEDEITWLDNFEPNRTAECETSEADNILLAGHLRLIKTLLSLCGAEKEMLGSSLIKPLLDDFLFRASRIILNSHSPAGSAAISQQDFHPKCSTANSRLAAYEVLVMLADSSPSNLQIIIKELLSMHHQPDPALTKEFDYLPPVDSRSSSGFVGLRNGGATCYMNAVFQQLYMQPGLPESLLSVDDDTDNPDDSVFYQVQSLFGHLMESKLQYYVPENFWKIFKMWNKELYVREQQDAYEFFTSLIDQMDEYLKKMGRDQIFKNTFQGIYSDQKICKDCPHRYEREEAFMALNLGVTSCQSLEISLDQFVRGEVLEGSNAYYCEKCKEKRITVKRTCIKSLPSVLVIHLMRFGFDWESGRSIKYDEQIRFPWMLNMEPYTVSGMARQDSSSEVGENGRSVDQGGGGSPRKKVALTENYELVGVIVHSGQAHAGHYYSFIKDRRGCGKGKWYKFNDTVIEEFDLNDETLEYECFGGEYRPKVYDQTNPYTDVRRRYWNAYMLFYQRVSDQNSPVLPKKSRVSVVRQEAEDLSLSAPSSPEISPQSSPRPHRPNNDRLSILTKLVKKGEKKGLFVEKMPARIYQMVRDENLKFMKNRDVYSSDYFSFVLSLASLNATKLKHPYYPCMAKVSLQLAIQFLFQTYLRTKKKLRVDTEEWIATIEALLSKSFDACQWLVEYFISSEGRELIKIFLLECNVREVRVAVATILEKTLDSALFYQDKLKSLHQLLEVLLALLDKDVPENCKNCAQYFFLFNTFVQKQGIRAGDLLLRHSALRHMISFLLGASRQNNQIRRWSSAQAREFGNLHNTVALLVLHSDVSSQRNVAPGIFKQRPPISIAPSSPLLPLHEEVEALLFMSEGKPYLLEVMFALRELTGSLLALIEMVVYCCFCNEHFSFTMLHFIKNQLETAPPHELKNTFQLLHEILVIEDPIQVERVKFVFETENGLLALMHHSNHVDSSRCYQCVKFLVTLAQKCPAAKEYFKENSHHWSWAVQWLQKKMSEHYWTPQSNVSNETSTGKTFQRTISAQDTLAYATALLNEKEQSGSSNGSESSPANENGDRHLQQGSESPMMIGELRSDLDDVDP
How it was run: as §1

[4] = target: T3, USP25 (UniProt Q9UHP3)
T3 sequence (whole entry): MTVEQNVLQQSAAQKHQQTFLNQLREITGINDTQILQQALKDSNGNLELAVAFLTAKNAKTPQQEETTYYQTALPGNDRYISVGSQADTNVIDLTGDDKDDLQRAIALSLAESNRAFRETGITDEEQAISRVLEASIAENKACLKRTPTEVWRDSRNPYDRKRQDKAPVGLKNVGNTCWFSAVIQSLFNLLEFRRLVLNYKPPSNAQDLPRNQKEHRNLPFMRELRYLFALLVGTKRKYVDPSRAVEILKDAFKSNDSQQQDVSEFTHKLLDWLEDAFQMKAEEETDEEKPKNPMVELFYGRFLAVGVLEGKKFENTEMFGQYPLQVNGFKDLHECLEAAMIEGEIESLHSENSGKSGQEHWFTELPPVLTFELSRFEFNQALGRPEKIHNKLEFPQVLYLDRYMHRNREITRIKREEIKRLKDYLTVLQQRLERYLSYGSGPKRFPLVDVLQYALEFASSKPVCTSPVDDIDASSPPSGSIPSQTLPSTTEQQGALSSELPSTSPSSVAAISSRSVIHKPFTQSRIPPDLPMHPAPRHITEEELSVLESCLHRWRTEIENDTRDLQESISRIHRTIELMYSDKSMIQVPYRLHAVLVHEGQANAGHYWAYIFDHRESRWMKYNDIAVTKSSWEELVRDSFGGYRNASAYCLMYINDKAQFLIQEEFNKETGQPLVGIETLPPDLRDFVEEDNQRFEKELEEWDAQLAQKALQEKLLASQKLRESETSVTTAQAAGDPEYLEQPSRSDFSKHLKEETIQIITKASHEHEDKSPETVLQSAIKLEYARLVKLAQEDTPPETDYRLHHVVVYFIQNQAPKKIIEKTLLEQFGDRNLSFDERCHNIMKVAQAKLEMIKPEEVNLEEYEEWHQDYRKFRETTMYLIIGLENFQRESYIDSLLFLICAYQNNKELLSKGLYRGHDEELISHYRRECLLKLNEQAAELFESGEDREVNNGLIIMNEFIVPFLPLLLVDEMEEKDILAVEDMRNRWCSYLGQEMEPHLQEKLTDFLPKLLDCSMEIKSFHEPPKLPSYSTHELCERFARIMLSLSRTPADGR
How it was run: as §1

[5] = target: T4, USP28 (UniProt Q96RU2)
T4 sequence (whole entry): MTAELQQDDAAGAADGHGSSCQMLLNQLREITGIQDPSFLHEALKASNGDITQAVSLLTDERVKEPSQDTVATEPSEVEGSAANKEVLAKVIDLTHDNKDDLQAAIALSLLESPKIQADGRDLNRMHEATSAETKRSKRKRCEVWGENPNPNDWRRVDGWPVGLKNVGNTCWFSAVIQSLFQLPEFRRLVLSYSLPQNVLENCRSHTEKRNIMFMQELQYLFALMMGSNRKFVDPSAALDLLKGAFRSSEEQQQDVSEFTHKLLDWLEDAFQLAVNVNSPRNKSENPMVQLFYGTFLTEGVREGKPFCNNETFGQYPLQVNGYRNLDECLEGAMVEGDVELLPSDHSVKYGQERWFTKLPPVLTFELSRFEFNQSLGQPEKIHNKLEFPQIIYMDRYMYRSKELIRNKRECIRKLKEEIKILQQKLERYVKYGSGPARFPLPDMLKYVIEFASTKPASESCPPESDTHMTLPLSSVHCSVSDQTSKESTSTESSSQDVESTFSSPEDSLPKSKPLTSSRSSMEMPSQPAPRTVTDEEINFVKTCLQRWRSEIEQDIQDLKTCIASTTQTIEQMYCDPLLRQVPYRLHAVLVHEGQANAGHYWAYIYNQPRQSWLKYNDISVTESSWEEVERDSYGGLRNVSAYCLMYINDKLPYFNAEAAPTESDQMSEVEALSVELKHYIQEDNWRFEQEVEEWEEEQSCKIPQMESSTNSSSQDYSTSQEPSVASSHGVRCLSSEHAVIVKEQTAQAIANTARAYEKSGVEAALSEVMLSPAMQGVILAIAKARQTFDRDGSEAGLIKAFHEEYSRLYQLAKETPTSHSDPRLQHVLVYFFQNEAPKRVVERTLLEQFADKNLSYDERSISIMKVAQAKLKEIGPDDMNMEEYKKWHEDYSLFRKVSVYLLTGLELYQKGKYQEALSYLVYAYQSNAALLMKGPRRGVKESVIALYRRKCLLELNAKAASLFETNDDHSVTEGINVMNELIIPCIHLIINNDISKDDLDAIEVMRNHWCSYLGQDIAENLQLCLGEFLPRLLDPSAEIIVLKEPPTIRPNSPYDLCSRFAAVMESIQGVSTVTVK
How it was run: as §1

Measured: log2 ratio of Biotin-Ahx-Ub-VS probe labelling

Cc1ccc(CC(NC(=O)CCl)c2ccccn2)cc1.Cl (stereo not given)
inactive: [1] 0.168 | [2] -0.153 | [3] -0.13 | [4] -0.098 | [5] -0.126

— the supplement of paper PMC11732987, “Enantioselective OTUD7B fragment discovery through chemoproteomics screening and high-throughput optimisation” (Communications Chemistry, 2025)
